82 compounds from PubChem BioAssay AID720504 (National Center for Advancing Translational Sciences (NCATS), 2013) can be followed below.

Structures are written as SMILES. In all, about 360,000 compounds went through this assay and about 10,000 (2.8%) were called active. Inconclusive results (about 4%) are left out. This excerpt belongs to a sample that is enriched for actives. Values without a mark were called inactive. Calls follow the shape of the dose curve; as a rule, active = well fitted inhibition curve with a large enough effect; inconclusive = small, poorly fitted or top-dose-only effect; inactive = flat fitted curve, though single readings scatter.
% is scaled to controls: 0 for no effect and ±100 for the full control effect; potency is read from the fitted curve at half-maximal effect.

In the assay the target is Serine/threonine-protein kinase PLK1 (Homo sapiens) (UniProt P53350). The experiment in a line: qHTS for Inhibitors of PLK1-PDB (polo-like kinase 1 - polo-box domain): Primary Screen. Also: nearly all actives have a fitted effect of over 65% in size. As to max response, negative = inhibition: series mostly up to about 57 µM. Particulars: Plk1 PBD binding of FITC phosphopeptide, fluorescence polarization. A general note: qHTS replaces the single test concentration by a dilution series.
Sequence of Serine/threonine-protein kinase PLK1 (Homo sapiens) (P53350 whole entry, looked up, the tested form may be a part): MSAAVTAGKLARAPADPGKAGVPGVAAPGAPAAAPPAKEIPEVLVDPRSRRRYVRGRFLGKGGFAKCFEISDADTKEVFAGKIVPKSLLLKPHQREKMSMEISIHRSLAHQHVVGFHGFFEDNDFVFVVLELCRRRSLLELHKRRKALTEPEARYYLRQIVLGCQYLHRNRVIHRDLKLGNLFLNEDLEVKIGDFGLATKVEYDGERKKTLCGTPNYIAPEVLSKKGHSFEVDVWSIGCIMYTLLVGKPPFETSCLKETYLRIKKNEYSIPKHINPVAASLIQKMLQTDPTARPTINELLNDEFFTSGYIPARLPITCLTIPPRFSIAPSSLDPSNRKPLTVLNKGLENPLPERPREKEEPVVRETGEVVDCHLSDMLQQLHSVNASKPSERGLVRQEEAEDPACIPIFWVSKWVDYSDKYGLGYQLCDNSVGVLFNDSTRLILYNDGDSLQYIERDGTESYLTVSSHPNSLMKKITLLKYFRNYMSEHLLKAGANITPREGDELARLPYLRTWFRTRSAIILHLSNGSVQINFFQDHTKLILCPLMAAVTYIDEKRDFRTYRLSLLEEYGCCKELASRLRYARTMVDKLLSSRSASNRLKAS
Consider `COc1cccc(-c2cnc3c(NC(C)=O)cc(-c4cccc(NC(C)=O)c4)cn23)c1`, for which the max response, negative = inhibition is -1.26%.

As to `COC(=O)C1(C(=O)OC)C[C@H](c2ccccc2)N(Cc2ccccc2OC)[C@@H]1c1ccccc1`, the max response, negative = inhibition was -15.2%.

On to `CSc1ccccc1C(=O)Nc1cccc(C(C)=O)c1`, for which the Potency is 23.8 µM (active).

Regarding `COc1ccc(Nc2nc(-c3cccnc3)nc3ccccc23)cn1`, the Potency is 21.2 µM (active).

`COc1cc(C(=O)N2CCN(C3CCC(C)CC3)CC2)cc(OC)c1OC` (configuration not stated): the max response, negative = inhibition is -10%.

As to `Cc1ccccc1CN1C(=O)CSCC1(C)C(=O)Nc1c(C)cccc1C` (configuration not stated), the max response, negative = inhibition is -3.6%.

In the case of `CCC(C)NC(=O)CCCc1ccccc1` (configuration not stated), the max response, negative = inhibition was -5.23%.

For the compound `CCCc1cc(=O)oc2c(C)c(OCC(=O)NCc3ccccn3)ccc12`, the max response, negative = inhibition is 0.145%.

With `Cc1noc(NS(=O)(=O)c2ccc(NC(=O)c3oc4ccc(F)cc4c3C)cc2)c1C`, the max response, negative = inhibition was -10.8%.

For `CC1CCN(S(=O)(=O)c2ccc(S(=O)(=O)NCc3cccnc3)cc2)CC1`, the max response, negative = inhibition is -9.09%.

Regarding `O=C(Nc1ccc2c(c1)CCC2)c1cccc(S(=O)(=O)Nc2ccccc2Cl)c1`, the max response, negative = inhibition was -7.42%.

As for `COc1ccc(C(C)(NC(C)=O)c2nc(-c3ccc(S(C)(=O)=O)cc3)cs2)cc1` (configuration not stated), the max response, negative = inhibition was 0.405%.

Consider `CCCCCCCCCCOC(=O)Cn1c(COc2ccc(C)cc2)[n+](C)c2ccccc21`, for which the max response, negative = inhibition was -18.7%.

For `COCCNC(=S)c1ccc(OC)cc1`, the Potency is 26.7 µM (active).

For `O=C(c1ccco1)N1CCN(C(=O)C2CC(c3ccc(Cl)c(Cl)c3)=NO2)CC1` (configuration not stated), the max response, negative = inhibition is -17%.

Regarding `Cc1nnc(Sc2nc3c(c(=O)[nH]c(=O)n3C)n2Cc2ccccc2)s1`, the max response, negative = inhibition was 0.479%.

Turning to `CCc1nc2c(OCc3cccc(OC)c3)cccn2c1N(C)C(=O)C(C)C`, the max response, negative = inhibition was -12%.

Regarding `OC[C@@H]1CN(Cc2ccncc2)C[C@H](n2cnc3c(N4CCN(c5ccccc5)CC4)ncnc32)O1`, the max response, negative = inhibition was -12.1%.

Turning to `O=C1CCC(C(=O)OCC(=O)Nc2ccc(OC(F)F)cc2)=NN1`, the max response, negative = inhibition was -4.05%.

Consider `COc1cccc2sc(N(CCCN(C)C)C(=O)CCS(=O)(=O)c3ccccc3)nc12`, for which the Potency is 10.6 µM (active).

Regarding `CCOC(=O)c1cc2cc(OC)ccc2n1C1CCN(C)CC1`, the max response, negative = inhibition is -4.75%.

In the case of `CCOC(=O)N1C(=O)C[C@](Sc2ccc(C)cc2)(C(=O)OC)[C@H]1c1ccccc1`, the max response, negative = inhibition is -3.98%.

Regarding `COc1ccc(S(=O)(=O)N(C)C)cc1NC(=O)COC(=O)c1n[nH]c2ccccc12`, the max response, negative = inhibition is -0.239%.

`COc1ccc(/C=C2/C(=O)N(c3ccccc3)N=C2C)c(OC)c1`: the Potency was 18.9 µM (active).

For `CC(=O)c1c(C)c[nH]c1C`, the Potency was 3.36 µM (active).

Take `Cc1noc(C)c1NC(=O)N(C)C[C@@H]1Oc2cc(Br)ccc2S(=O)(=O)N([C@@H](C)CO)C[C@H]1C`: the max response, negative = inhibition is 2.61%.

As to `O=C(NCc1ccc(F)cc1)c1cc(C2CCCCN2C(=O)c2ccccn2)on1` (configuration not stated), the max response, negative = inhibition is -4.01%.

Consider `Cc1ccc(CN2CC(N3CCC(Cc4ccccc4)CC3)CS2(=O)=O)cc1` (configuration not stated), for which the max response, negative = inhibition was -6.9%.

For `COC(=O)c1ccc2nc(-c3ccccc3)c(Cc3ccc(OC)cc3C)n2c1`, the max response, negative = inhibition was -8.32%.

Turning to `CC(C)=C1SC(N2CCN(c3cccc(C)c3)CC2)=NC1=O`, the max response, negative = inhibition was -13.5%.

As for `Cn1nnnc1NCc1ccc(Cl)c(Cl)c1`, the max response, negative = inhibition is -14%.

`CNS(=O)(=O)c1ccc2c(c1)[nH]c(=S)n2C`: the max response, negative = inhibition is -13.6%.

Regarding `CCCCN(C=O)c1c(CC)nc2c(OCCC3CCCCC3)cccn12`, the max response, negative = inhibition is -1.3%.

For `COc1ccc(C(=O)N2CCC(C(=O)Nc3cccc(C)c3)CC2)cc1OC`, the max response, negative = inhibition is -1.21%.

For `CCOC(=O)CNC(=O)c1nn(-c2cccc(OC)c2)c(=O)c2ccccc12`, the max response, negative = inhibition is -5.49%.

Turning to `COc1ccccc1-n1c(SCC(=O)O)nc2sc3c(c2c1=O)CCC3`, the max response, negative = inhibition is -11.7%.

Regarding `CCc1cc(C(=O)N(CC)CC(=O)Nc2c(F)cccc2F)sc1C`, the max response, negative = inhibition is -2.84%.

With `O=C(O)c1ccccc1-c1ccccc1C(=O)NCc1cccnc1`, the max response, negative = inhibition is -5.72%.

With `O=C(C(=O)N1CCN(c2ccccc2)CC1)c1ccc2c(c1)OCO2`, the max response, negative = inhibition was -10.2%.

Consider `CCCCCCN1CCN(C2CN(Cc3cn(CCCCCC)nn3)S(=O)(=O)C2)CC1` (configuration not stated), for which the max response, negative = inhibition is 6.53%.

Turning to `Nc1nc2cc(Cl)ccc2n1N`, the max response, negative = inhibition is -1.19%.

With `CCN1CCCC1CNC(=O)c1ccc2c(c1)NC(=O)/C(=C\c1ccccc1F)S2` (configuration not stated), the max response, negative = inhibition is 0.0941%.

In the case of `CSc1ccc(CNC(=O)C2(C)CCCN2C)cc1` (configuration not stated), the max response, negative = inhibition is -4.46%.

On to `c1cc(-c2ccc3[nH]ccc3c2)n2ccnc2c1`, for which the max response, negative = inhibition was -9%.

For the compound `CCC(CC)c1nnc(NC(=O)C2=COCCO2)s1`, the max response, negative = inhibition is -0.0349%.

Consider `CCOC(=O)c1ccn(S(=O)(=O)c2ccc(C)cc2)c1-c1ccccc1`, for which the max response, negative = inhibition is -3.65%.

`COc1ccc(OCc2nnc3n2N=C(c2ccccc2)C(CC(=O)O)S3)cc1` (configuration not stated): the Potency was 1.5 µM (active).

Consider `O=C(Nn1c(SCc2ccc([N+](=O)[O-])cc2)nc2ccccc2c1=O)c1ccc(F)cc1`, for which the max response, negative = inhibition is -14.4%.

Regarding `CCc1nnc(NC(=O)C2CC(=O)N(c3ccc4c(c3)OCCO4)C2)s1` (configuration not stated), the Potency was 13.4 µM (active).

In the case of `COc1ccc(N2CCN(C(=O)Cn3cnc4sc(C)c(S(=O)(=O)N5CCOCC5)c4c3=O)CC2)cc1`, the max response, negative = inhibition is -11.3%.

For the compound `CC1=C(C(=O)N(C)C)CC(CC(=O)NCCc2ccccn2)C(=O)N1CCC1=CCCCC1` (configuration not stated), the max response, negative = inhibition was -5.19%.

Turning to `CSc1ncc(C(=O)NCCCc2ccccc2)c(C)n1`, the max response, negative = inhibition is -4.81%.

On to `COCCCNC(=O)c1cccc2c(-c3ccc(O)c(OC)c3)coc12`, for which the max response, negative = inhibition is -12.1%.

`CCNC(=O)C1(C)CCN(Cc2ccc(C(=O)OCC)o2)C1` (configuration not stated): the max response, negative = inhibition is 3.81%.

Consider `CC(=O)c1c(C)[nH]c(=S)c(C#N)c1-c1ccc(F)cc1`, for which the max response, negative = inhibition is -8.58%.

As for `CCNC(=S)Nc1ccc2c(c1)c(=O)n(C)n2Cc1ccc(Cl)cc1`, the Potency was 21.2 µM (active).

Take `Cc1cccc(NC(=S)N2CCC(C(=O)c3ccc(F)cc3)CC2)c1`: the Potency was 2.99 µM (active).

For the compound `CC(=O)N1Cc2ccccc2CC1C(=O)O` (configuration not stated), the Potency is 2.67 µM (active).

On to `O=C1NC[C@H](CCCCN2C[C@H](Cc3ccc(O)cc3)N(CC3CCCCC3)C(=O)C2=O)N(CCc2ccccc2)C1=O`, for which the max response, negative = inhibition is -5.25%.

With `CCOC(=O)C1CCN(CC(=O)Nc2ccc(OC)c(S(=O)(=O)N3CCCCC3)c2)CC1`, the max response, negative = inhibition was 3.48%.

Regarding `COc1ccc(-c2ccc(CN3C(C(C)C)C(=O)N(Cc4cn(CC5CCCCC5)nn4)CCS3(=O)=O)cc2)cn1` (configuration not stated), the max response, negative = inhibition is -14.8%.

As to `COc1ccc(NC(=O)C2(C)Cc3c(-c4cccc(NC(C)=O)c4)ccnc3O2)cc1` (configuration not stated), the max response, negative = inhibition is 1.6%.

Take `CCCCCc1c(-c2cccc(Br)c2)ncn1CCc1ccccc1OC`: the max response, negative = inhibition was -9.6%.

As to `CC1(c2cccc(Br)c2)NC(=O)N(CC(=O)NCCC2=CCCCC2)C1=O` (configuration not stated), the max response, negative = inhibition was -9.46%.

Consider `CC1=C(C(=O)N2CCOCC2)CC(CC(=O)NCc2cccs2)C(=O)N1CCCN1CCCC1=O` (configuration not stated), for which the max response, negative = inhibition was -11.8%.

In the case of `Cc1cccc(NC(=O)c2nc(S(=O)(=O)Cc3ccccc3)ncc2Cl)c1`, the Potency was 8.44 µM (active).

In the case of `CCOc1ccc(S(=O)(=O)N2CCN(C(=S)NCC3CCCO3)CC2)cc1` (configuration not stated), the max response, negative = inhibition is 1.52%.

`Cc1nn(-c2ccccc2)c2c1C(c1ccc(F)cc1)C(C#N)=C(N)O2` (configuration not stated): the Potency is 23.8 µM (active).

As to `CC(C)(C)c1cc(C(=O)NCc2cccnc2)ccn1`, the max response, negative = inhibition was -6.13%.

`CS(=O)(=O)C1=NN2C(=N)/C(=C\c3ccc(OCCOc4ccccc4)cc3)C(=O)N=C2S1`: the Potency is 26.7 µM (active).

As to `CCn1cc(C(=O)NCC2COc3ccccc3O2)c2cc(OC)c(OC)cc2c1=O` (configuration not stated), the max response, negative = inhibition is -0.135%.

As for `Fc1ccc(Nc2nnns2)cc1`, the Potency is 13.4 µM (active).

Take `CCCn1cc(S(=O)(=O)c2ccc(C)cc2)c(=O)c2cc(OCC)ccc21`: the max response, negative = inhibition is -12.4%.

Turning to `COc1ccc(C2CC(c3cccs3)=NN2C(=O)CSc2nncs2)cc1OC` (configuration not stated), the max response, negative = inhibition was -11.3%.

As for `CCCCn1nnnc1C1(C)CCC(=O)N1Cc1ccc(OC)c(OC)c1` (configuration not stated), the max response, negative = inhibition was -1.18%.

For the compound `Cc1ccc(CN2CCN(Cc3ccc4ncccc4c3)CC2CCO)cc1` (configuration not stated), the max response, negative = inhibition is -1.02%.

For `COc1cccc(N2CCN(c3ccc4nnc(CCC(=O)N5CCN(C)CC5)n4n3)CC2)c1`, the max response, negative = inhibition is -2.01%.

Turning to `COC(=O)c1c(NC(C)=O)sc(C(=O)Nc2ccccc2OC)c1C`, the Potency is 21.2 µM (active).

With `CCOC(=O)Cc1csc(NC(=O)CSc2ccc(Br)cc2)n1`, the max response, negative = inhibition is -1.13%.

As for `O=C(NCc1ccccc1Cl)c1csc([C@@H]2O[C@H](CO)[C@@H](O)[C@H]2O)n1`, the max response, negative = inhibition was -2.33%.

On to `COc1ccc(NC(=O)Nc2ccc3c(c2)C(=O)N([C@H](C)CO)C[C@H](C)[C@@H](CN(C)C(=O)Nc2ccc4c(c2)OCO4)O3)cc1`, for which the Potency is 23.8 µM (active).

`C[C@@H]1CN([C@H](C)CO)C(=O)c2cc(Br)cnc2O[C@@H]1CN(C)Cc1cncnc1`: the max response, negative = inhibition is -13.8%.
